Sfp inh – blocks B. subtilis Sfp PPTase activity; Biochemical Sfp PPTase activity, qHTS; Potency, µM, usual class: inhibitors; 3.5% of 310,000 active;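 further: the enzyme is Sfp with the accession as filed and its product quenches rhodamine fluorescence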
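Sfp 15 nM + cpd, 15 min RT; start w/ rhodamine-CoA 5 uM, BHQ-2-YbbR 12.5 uM (final); 50 mM Hepes pH 7.6, 10 mM MgCl2, 0.01% NP-40, 0.01% BSA; read 525/598 nm at 0 and 30 min.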
BAZ2B inh – blocks human BAZ2B. Q9UIF8. AlphaScreen BAZ2B-H3K14Ac peptide displacement. Potency, µM (highest dose often 114 µM), hits mostly inhibitors. 4.4% of 360,000 active; further: nearly all actives have a fitted effect of over 60% in size
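BAZ2B (50 nM) with biotin-H3(5-23)K14Ac peptide (50 nM) in PBS pH 7.4, 0.01% Tween-20, preformed 30 min, then compound 30 min at room temperature; top concentration 110uM. AlphaScreen streptavidin donor/nickel chelate acceptor beads (10 ug/mL final), 20 min dark, signal read.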
G9a inh – G9a (human) methyltransferase inhibition; Q96KQ7; G9a H3K9 monomethylation, AlphaScreen, 2 h; Potency, µM (top dose mostly 102 µM), hits mostly inhibitors; 8.8% of 350,000 active; AID 504332; further: nearly all actives have a fitted effect of over 75% in size
Target sequence (Q96KQ7 913-1193 limits assumed): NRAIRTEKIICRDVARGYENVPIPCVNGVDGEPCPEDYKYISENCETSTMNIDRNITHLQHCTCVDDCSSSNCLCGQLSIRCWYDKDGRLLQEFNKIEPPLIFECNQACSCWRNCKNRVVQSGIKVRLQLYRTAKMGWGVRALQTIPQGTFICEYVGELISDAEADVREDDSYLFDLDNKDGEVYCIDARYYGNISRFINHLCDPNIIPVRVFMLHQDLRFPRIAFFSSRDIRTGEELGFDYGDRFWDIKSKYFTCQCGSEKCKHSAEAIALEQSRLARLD
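Readings reflect AlphaScreen signal from monomethyl-H3K9 antibody detection. HMT at 20 nM; substrate b-H3K9 500 nM; cofactor SAM 20 uM; 2 h RT reaction; compounds tested as titrations in qHTS with 15 min preincubation.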
HP1b binding inh – inhibitors of HP1-beta chromodomain binding to methylated histone tails | P83916 | AlphaScreen HP1-beta / biotin-H3K9me3 peptide binding | Potency, µM (series often up to 114 µM), usual class: inhibitors | 0.56% of 390,000 active | AID 540317; further: nearly all actives have a fitted effect of over 70% in size
Target sequence (P83916 whole entry, looked up): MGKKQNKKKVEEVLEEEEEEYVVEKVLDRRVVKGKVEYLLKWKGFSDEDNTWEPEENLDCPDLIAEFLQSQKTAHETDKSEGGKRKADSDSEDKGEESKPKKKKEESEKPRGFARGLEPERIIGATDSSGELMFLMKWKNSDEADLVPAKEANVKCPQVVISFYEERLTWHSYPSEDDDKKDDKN
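AlphaScreen: HP1-beta (50 nM) preformed 30 min with biotin-H3(1-18)K9me3 peptide (50 nM) in PBS pH 7.4, 0.01% Tween-20. Compound added for 30 min at RT, then streptavidin donor/nickel chelate acceptor beads (10 ug/mL) for 30 min.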
JMJD2A Tudor – blocks the human JMJD2A Tudor domain; O75164; AlphaScreen JMJD2A-Tudor / H3K4me3 peptide binding; Potency, µM (doses to about 114 µM), hits mostly inhibitors; 4.4% of 390,000 active; further: nearly all actives have a fitted effect of over 50% in size
A number is an active result; - = inactive; ? = inconclusive; . = no result given; [ ] = another dose, or the depositor's remark. Sampled rows, rich in hits. Any-hit rate of the full collection: about 12%. The call rests on the fitted dose curve; in most records, active means well fitted curve in the direction sought with a large enough effect; inconclusive means small, poorly fitted or top-dose-only effect, or another doubt; inactive means no such curve, though single readings can be large; an effect the other way counts as inactive or inconclusive.

SMILES	Sfp inh	BAZ2B inh	G9a inh	HP1b binding inh	JMJD2A Tudor
COc1cc(NC(=O)CN(C)CCOc2ccccc2)c(C)cc1[N+](=O)[O-]	-	-	-	-	?
CCCCCCC(=O)N(O)C1CC(=O)N(c2ccc(F)cc2)C1=O (configuration not stated)	20µM	-	.	35.5µM	50.1µM
Cc1nc2ccccn2c1C(=O)NNC(=S)Nc1ccccc1	-	-	-	-	-
C=CC[C@@H]1C=C[C@@H](O/N=C\[C@@H](NS(=O)(=O)c2ccc(C)cc2)[C@H](C)/C=C\CC(=O)OC)[C@@H](CO)O1	-	.	.	.	.
CC1CCCC(C)N1CC(O)COCC1COc2ccccc2O1 (configuration not stated)	-	-	-	-	-
CN1C(=O)Cc2cc(S(=O)(=O)CCC(=O)N3CCN(c4ccc(Cl)cc4)CC3)ccc21	.	-	-	-	-
Cc1cc(Cl)ccc1NS(=O)(=O)c1c(C(=O)N2CCC(C)CC2)c(C)n(C)c1C	.	?	-	-	-
Cc1cccc(OCc2nnc(SCCC(=O)O)n2-c2ccccc2)c1	50µM	79µM	-[0.501 µM]	-	-
CCOC(=O)/C=C/S(=O)(=O)c1ccc(NC(C)=O)cc1	40µM	-	25µM	-	-
O=C(O)c1nccnc1C(=O)N1CCN(c2ccccc2)CC1	-	56.2µM	?	-	?
Fc1ccc(N2CCN(c3nc(CN4CCOCC4)nc4scc(-c5ccccc5)c34)CC2)cc1	-	11.2µM	8.91µM	?	44.7µM
CCN(CC)c1ccc(NC(=O)C2CCCN(S(=O)(=O)c3cnc[nH]3)C2)c(C)c1 (configuration not stated)	-	-	35.5µM	-	?
Fc1ccc(C2=CC(c3ccco3)n3ncnc3N2)cc1 (configuration not stated)	-	?	?	-	-
Cc1ccc(CNC(=O)C(=O)NCC(c2ccc3c(c2)OCO3)N2CCOCC2)cc1 (configuration not stated)	.	-	-	-	-
N#Cc1cc2c(nc1SCc1ccncc1)CCC2	50µM	-	3.2µM	-	22µM
O=C(COC(=O)C1CCN(S(=O)(=O)c2c(Cl)cccc2Cl)CC1)NCc1ccco1	.	-	50µM	-	-
Cc1ccc(NS(=O)(=O)c2ccc3[nH]c4c(c3c2)CCCCCC4)cc1	.	39.8µM	?	-	?
COc1ccc(C)cc1S(=O)(=O)N1CC(C)OC(C)C1 (configuration not stated)	-	-	.	-	-
CCOC(=O)N1CCN(C(=O)COc2ccc(S(=O)(=O)NC(C)C)cc2)CC1	-	-	45µM	-	-
CC1CC(=O)NC(=O)N1Cc1ccccc1 (configuration not stated)	.	.	.	-	-
O=C(CN1CCN(CCN2C(=O)c3cccc4cccc(c34)C2=O)CC1)c1ccc(F)cc1	-	-	1.6µM	-	-
O=C(CCCn1c(=O)oc2ccccc21)NNC(=O)COc1ccc(F)cc1	.	.	.	-	-
CC1CN(C2CCN(S(=O)(=O)c3ccc(F)cc3)CC2)CC(C)O1 (configuration not stated)	-	32µM	10µM	?	2.8µM
CCCCn1c(N)c(N(CC(C)C)C(=O)Cc2ccc3c(c2)OCCO3)c(=O)[nH]c1=O	.	-	50µM	-	-
CC1=CC(C)(C)N2C(=O)C(=O)c3cc(OC(=O)c4ccco4)cc1c32	-	35µM	35µM	32µM	35µM
SMILES	Sfp inh	BAZ2B inh	G9a inh	HP1b binding inh	JMJD2A Tudor
COC(=O)c1ccc(Cn2c(C)cc(C)[n+]2C)o1	-	?	?	-	40µM
Cc1ccc(C(c2sc3nc(-c4ccco4)nn3c2O)N2CCOCC2)cc1 (configuration not stated)	.	-	-	-	-
CCN(CC)S(=O)(=O)c1ccc(OC)c(NC(=O)C2CC(=O)N(c3ccc4c(c3)OCCO4)C2)c1 (configuration not stated)	-	-	.	-	-
Cc1ccc(OCc2n[nH]c(=S)n2C2CCCCC2)cc1	-	-	1.1µM	-	56µM
COc1ccccc1OCC(=O)Nc1cc(S(=O)(=O)N2CCCCC2)ccc1N1CCCCC1	-	79µM	8.9µM	-	?
CNC(=O)[C@H](C)/C=C/C(NC(=O)OCc1ccccc1)c1ccc(C(=O)OC)cc1 (some centres not stated)	-	.	.	.	.
COCCn1c(C)cc(C2=NNC(=NC3CC3)SC2)c1C	50.1µM	?	39.8µM	-	-
COc1ccc(N2CCN(C(=O)c3cn(C4CCCC4)c(=O)c4c3c3ccccc3n4C)CC2)cc1	-	?	31.6µM	?	14.1µM
CC1CCCN(C(=O)CCCn2c(=S)[nH]c3ccccc3c2=O)C1 (configuration not stated)	?	-	45µM	-	-
c1ccc(-c2ccccc2OCCn2cncn2)cc1	-	-	?	-	-
CCOC(=O)CC(=O)COc1nc2cc3c(nc2o1)CCCC3	-	-	45µM	-	?
O=S(=O)(c1ccccc1)c1nnn2c1nc(NC1CCCCC1)c1sccc12	.	-	-	-	-
Cc1ccc(-n2ncc(C(=O)NC3CCN(Cc4ccccc4)CC3)c2C2CCN(C(=O)OC(C)(C)C)CC2)cc1C	.	-	-	-	-
O=c1ccc2ccccc2[nH]1	-	.	.	.	.

Bioassay records as filed in PubChem BioAssay.
